# Compound activity deposited in PubChem by National Center for Advancing Translational Sciences (NCATS).
# Sampled rows, rich in hits. Any-hit rate of the full collection: about 9%.
# ALDH1A1 block: inhibitors of human aldehyde dehydrogenase 1A1; Purified ALDH1A1, NADH fluorescence, propionaldehyde substrate; Potency, µM (highest dose often 75.3 µM), without a hit: at the highest dose activity, negative = inhibition, usual class: inhibitors; hit rate 7.3% among 220,000; AID 1030;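 note: potency is the fitted concentration of half-maximal effect; plate controls were no enzyme wells and a reference inhibitor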
# HPGD inh: blocks human HPGD enzyme activity; P15428; purified HPGD, NADH fluorescence kinetic, PGE2 substrate; Potency, µM, for the others: at the top dose activity change, negative = inhibition, hits mostly inhibitors; hit rate 4.3% among 150,000; AID 894; note: potency is the fitted concentration of half-maximal effect
# Target sequence (P15428 whole entry, looked up): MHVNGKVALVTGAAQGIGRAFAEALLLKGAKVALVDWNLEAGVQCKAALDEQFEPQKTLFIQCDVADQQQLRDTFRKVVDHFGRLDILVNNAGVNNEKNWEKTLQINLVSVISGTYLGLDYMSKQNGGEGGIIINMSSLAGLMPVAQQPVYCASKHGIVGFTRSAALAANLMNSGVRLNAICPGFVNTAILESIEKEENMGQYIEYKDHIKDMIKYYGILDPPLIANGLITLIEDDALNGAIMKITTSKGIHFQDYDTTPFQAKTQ
#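 20 nM HPGD preincubated 15 min at room temperature with compound in 50 mM Tris-HCl pH 8, 0.01% Tween 20. Started with 1 mM NAD+ and 30 uM prostaglandin E2; NADH fluorescence (360/450 nm) read 5 times over 30-s intervals, last minus first.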
# IMPase inh: cell-permeable inhibitors of inositol monophosphatase (IMPase) | inhibition (IP1 accumulation), % at 46.1 µM | AID 901 | CHO-M1 cells, IP1 accumulation, HTRF TR-FRET ratio | 120,000 tested, under 10 active; active = well fitted curve in the direction sought with a large enough effect in the signal ratio, not every such curve was filed as active; inconclusive = small, poorly fitted or top-dose-only effect, or a change in a side signal; inactive = no such curve, though single readings can be large or run the other way; the % refers to the signal ratio;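 note: cells stimulated with carbachol in lithium chloride buffer; plate controls were DMSO basal wells for no effect and reference inhibitor wells for full effect; higher means more IMPase inhibition seen as more IP1 and lower FRET ratio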
#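 In this qHTS, compounds (final up to 46 uM) act on CHO-M1 cells that are then activated through the M1 receptor with carbachol, in pH 7.4 buffer containing 50 mM LiCl, for 30 min. IP1 accumulation is quantified by the IP-One immunoassay.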
# The depositor's hits bear a star; ? = inconclusive; / = no result given; [ ] = remark or other dose. Unless noted, calls come from the whole dose curve; as a rule, active = well fitted inhibition curve with a large enough effect (not every such curve was filed as active); inconclusive = small, poorly fitted or top-dose-only effect, or another doubt; inactive = no such curve, though single readings can be large or run the other way. Unless noted, % is set by controls: 0 for no effect and ±100 for the full control effect.
SMILES,ALDH1A1 block,HPGD inh,IMPase inh
Cc1ccc(C)c2sc(NC(=O)c3ccc(N4CCCCC4)c([N+](=O)[O-])c3)nc12,-1%,-11%,?
O=C(NCCO)c1ccc(Cc2nc3ccccc3[nH]2)cc1,8%,0%,/
COC(=O)c1nn(-c2ccc(Oc3ccccc3)cc2)c(=O)cc1O,-1%,/,/
COc1ccnc(CSC(N)=Nc2cccc(C(F)(F)F)c2)c1,20µM*,-13%,/
COc1ccccc1N1CCN(Cc2cccc(OC)c2OC)CC1,2%,4%,2
CCOC(=O)C1CCCN(C(=O)Cn2sc3nc(C)cc(C)c3c2=O)C1 (stereo unspecified),?,?,13
CCCc1cc(NC(=O)CCl)n(-c2ccccc2)n1,0.89µM*,/,/
O=C(OCc1nc2ccccc2c(=O)[nH]1)c1cccs1,0%,-10%,3
COCC(=O)N1CCC2(CCN(Cc3ccccc3OC)CC2)CC1,9%,1%,/
Clc1ccc(Cc2nnc(-c3ccccc3Br)o2)cc1,10%,20µM*,/
CCC(=C(c1ccc(OC)cc1)c1ccc(OC)cc1)c1cn(CC(O)CN2CCN(C)CC2)c2ccccc12 (stereo unspecified),-14%,-12%,8
O=C(NCc1ccccc1)NC1CC2CCC(C1)N2Cc1ccco1 (stereo unspecified),3%,-2%,14
N#C/C(=C(/O)CSc1nnc(Cc2cccs2)n1C1CCCCC1)c1nc2ccccc2[nH]1,?,-18%,-1
Cc1cc(C)cc(OCc2nnc(SCC(=O)c3ccccc3)o2)c1,-11%,28µM*,-3[1.84 µM]
Cc1nnc(SCC(=O)N(C)C2CCCCC2)s1,5%,/,/
N#CC(c1ccccc1)c1ccc(C(=O)c2ccc(F)cc2)cc1 (stereo unspecified),20µM*,?,13
CC(C)CN(C#N)c1nc(N2CCOCC2)nc(N2CCOCC2)n1,7.9µM*,-11%,15
Cc1ccc(C(=O)n2nc(-c3ccco3)nc2N)cc1,?,?,1
COc1cccc(/C=N/NC(N)=S)c1OCc1ccccc1Cl,12%,-13%,/
O=C(Cn1nc(-c2ccccc2F)ccc1=O)Nc1ccc(S(=O)(=O)N2CCCCCC2)cc1,?,32µM*,-11
OC/C(Br)=C(\Br)CO,5%,-2%,/
c1ccn2c(CNc3ncnc4sccc34)nnc2c1,8%,-4%,?
CC(C)c1ccc(NCCC(=O)c2ccc(Br)cc2)cc1,4µM*,-8%,0
Cc1cc([N+](=O)[O-])ccc1NC(=O)c1ccco1,16µM*,/,/
O=C(NCCN1C(=O)S/C(=C/c2cccnc2)C1=O)C1CC(=O)N(Cc2ccccc2)C1 (stereo unspecified),5%,/,/
SMILES,ALDH1A1 block,HPGD inh,IMPase inh
COc1ccc(S(=O)(=O)NC(CC(=O)NCc2ccco2)C(C)C)cc1 (stereo unspecified),5%,1%,-5
O=C(NCCN1CCN(c2ccccc2)CC1)c1ccc(NC(=O)C2CCCO2)cc1 (stereo unspecified),28µM*,-12%,4
Cc1[nH]c2ccc(-c3n[nH]c(=S)n3-c3ccc(Br)cc3)cc2c1C,13%,/,/
c1cnc(N2CCN(c3cnccn3)CC2)nc1,14%,/,/
COc1ccc(C(=O)c2ccc(N3CCOCC3)cc2)c(OC)c1,1.1µM*,/,-9
CCC1CCCCN1C(=O)CSc1nnc(-c2ccc3c(c2)OCCO3)o1 (stereo unspecified),?,?,-11
O=C(O)C1CCCN1S(=O)(=O)c1ccc2[nH]c(=O)c(=O)[nH]c2c1 (stereo unspecified),-2%,-18%,8
Cc1ccccc1-c1nc(CN2CCC(C(=O)NCc3cccs3)CC2)c(C)o1,2%,-11%,3
CC(=O)c1ccc(NC(=O)/C=C/c2ccc(C)o2)cc1,/,/,5
COc1ccc(OC(=O)c2cnc3n(c2=O)CCS3)cc1,4%,/,/
Cc1nn(-c2ccccc2)c(-c2ccccc2[N+](=O)[O-])c1C(=O)O,-9%,/,/
N#CCCCS(=O)(=O)c1nnnn1-c1ccc(F)cc1Br,18µM*,-10%,/
CCS(=O)(=O)NCCNc1ccc([N+](=O)[O-])cc1,-4%,/,/
Cc1ccc(S(=O)(=O)NNC(=O)c2sc3nc(C)cc(C)c3c2-n2cccc2)cc1,0.14µM*,-5%,-1[1.84 µM]
CC(C)CN(C)Cc1c(C(=O)N2CCc3ccccc3C2)nc2ccc(Cl)cn12,7.9µM*,/,/
CCn1c2ccccc2c2nnc(SCC(=O)NCc3cccs3)nc21,-2%,-15%,3
CC1CCN(c2cc(C#N)c(C#N)cc2[N+](=O)[O-])CC1,6%,-7%,-4
COc1ccc(C(=O)Nc2ccccc2)cc1S(=O)(=O)Nc1cc(C)on1,13%,2%,-2[1.84 µM]
